Results filed as inconclusive are left out. The source made the active and inactive calls. How the source made its calls: active means hit-call score of the fitted dose curve at least 0.9, where 1 is the maximum; inconclusive means response in the unintended direction; inactive means score below 0.9.
How the values were obtained:
[1] = target: human Leukotriene B4 Receptor 1 (LTB4-BLT1), LTB4R (gene 1241) (UniProt Q15722); experiment: NVS_GPCR_hLTB4_BLT1: NovaScreen (NVS) G Protein-Coupled Receptor Assay for human Leukotriene B4 Receptor 1 (LTB4-BLT1) (AID 2283271)
Method in brief: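 Cell-free human neutrophil receptor preparation, 1 h exposure, radioligand binding read by filter scintillation counting. Single 25 uM duplicate screen, then concentration series topping at 50 uM; binding loss scored against DMSO baseline.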

[2] = target: rat Serotonin, 5-Hydroxytryptamine Receptor 1 (5HT1), Non-Selective Binding, Htr1a (gene 24473) (UniProt P19327); experiment: NVS_GPCR_r5HT1_NonSelective: NovaScreen (NVS) G Protein-Coupled Receptor Assay for rat Serotonin, 5-Hydroxytryptamine Receptor 1 (5HT1), Non-Selective Binding (AID 2283286)
Method in brief: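 Binding of a radioligand to rat cortex membranes is read by filtration and scintillation counting after 1 h. Compounds were screened at 25 uM in duplicate. Actives were then titrated to a top of 50 uM. DMSO is the baseline.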

[3] = target: human Histamine 1 Receptor (H1), HRH1 (gene 3269) (UniProt P35367); experiment: NVS_GPCR_hH1: NovaScreen (NVS) G Protein-Coupled Receptor Assay for human Histamine 1 Receptor (H1) (AID 2283268)
Method in brief: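 Filter-based scintillation detection of radioligand binding to human H1, 1 h incubation; chemicals screened in duplicate at 25 uM, then concentration-response; signal loss relative to DMSO taken as activity.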

[4] = target: D(1A) dopamine receptor (Homo sapiens) (UniProt P21728); experiment: NVS_GPCR_hDRD1: NovaScreen (NVS) G Protein-Coupled Receptor Assay for human Dopamine Receptor D1 (DRD1) (AID 2283269)
Method in brief: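 HEK293-derived receptor preparation; radioligand competitive displacement; 1 h; filtration + scintillation counting. DMSO = negative control/baseline. Primary: 25 uM, duplicate; secondary: concentration–response for actives.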

[5] = target: Muscarinic acetylcholine receptor M1 (Homo sapiens) (UniProt P11229); experiment: NVS_GPCR_hM1: NovaScreen (NVS) G Protein-Coupled Receptor Assay for human Muscarinic, M1 Receptor (AID 2283270)
Method in brief: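 Actives from a duplicate 25 uM single-point screen were retested in concentration series. Binding measured as displacement of a radioligand from CHO-derived receptor preparation, 1 h incubation, filtration and scintillation counting, analysed as signal loss against DMSO.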

[6] = target: Muscarinic acetylcholine receptor M3 (Homo sapiens) (UniProt P20309); experiment: NVS_GPCR_hM3: NovaScreen (NVS) G Protein-Coupled Receptor Assay for human Muscarinic, M3 Receptor (AID 2283272)
Method in brief: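 Radioligand displacement binding on human M3 receptor in CHO-derived membranes, 1 h incubation, filter-based scintillation counting. Primary screen in duplicate at 25 uM; actives followed up in concentration series; loss of signal versus DMSO.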

[7] = target: Muscarinic acetylcholine receptor M2 (Homo sapiens) (UniProt P08172); experiment: NVS_GPCR_hM2: NovaScreen (NVS) G Protein-Coupled Receptor Assay for human Muscarinic, M2 Receptor (AID 2283273)
Method in brief: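 Filter-based radiodetection read bound radioligand 1 h after dosing CHO-derived membrane protein. Single-concentration duplicates (25 uM) first, then concentration-response for actives; signal loss versus DMSO scored.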

[8] = target: human Muscarinic, M4 Receptor, CHRM4 (gene 1132) (UniProt P08173); experiment: NVS_GPCR_hM4: NovaScreen (NVS) G Protein-Coupled Receptor Assay for human Muscarinic, M4 Receptor (AID 2283274)
Method in brief: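 Filter-based scintillation counting of radioligand bound to CHO-expressed human M4 preparations after 1 h; loss of signal fitted versus DMSO. Initial duplicate testing at 25 uM, concentration-response follow-up for actives.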

[9] = target: Muscarinic acetylcholine receptor M5 (Homo sapiens) (UniProt P08912); experiment: NVS_GPCR_hM5: NovaScreen (NVS) G Protein-Coupled Receptor Assay for human Muscarinic, M5 Receptor (AID 2283275)
Method in brief: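 Chemicals passing a primary duplicate screen at 25 uM were run as singleton concentration series, maximum 50 uM. Displacement of a specific radioligand from CHO-extracted receptor was read by filter scintillation after 1 h, relative to DMSO.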

[10] = target: human Neuropeptide Receptor Y1 (NPY1), NPY1R (gene 4886) (UniProt P25929); experiment: NVS_GPCR_hNPY1: NovaScreen (NVS) G Protein-Coupled Receptor Assay for human Neuropeptide Receptor Y1 (NPY1) (AID 2283276)
Method in brief: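 Displacement of specific radioligand from NPY1 receptor of SK-N-MC origin, read by filtration and scintillation after 1 h. Compounds first tested at 25 uM in duplicate, then actives in concentration series; signal loss relative to DMSO.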

[11] = target: human Neurokinin, NK2 Receptor, TACR2 (gene 6865) (UniProt P21452); experiment: NVS_GPCR_hNK2: NovaScreen (NVS) G Protein-Coupled Receptor Assay for human Neurokinin, NK2 Receptor (AID 2283278);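 further: actives reduce bound radioligand signal relative to DMSO baseline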
Method in brief: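 Filter-based scintillation counting measured radioligand bound to receptor extracted from CHO cells, 4 hours after compound addition. Chemicals screened first at 25 uM in duplicate, with actives retested in concentration series relative to DMSO.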

[12] = target: human Opioid Receptor Delta 1 (Opiate D1), OPRD1 (gene 4985) (UniProt P41143); experiment: NVS_GPCR_hOpiate_D1: NovaScreen (NVS) G Protein-Coupled Receptor Assay for human Opioid Receptor Delta 1 (Opiate D1) (AID 2283280)
Method in brief: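 Membrane preparations from CHO cells bearing the human receptor were incubated 1 h with test chemical, and bound radioligand was counted after filtration. Actives from 25 uM duplicate screening were retested in concentration-response.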

[13] = target: human Orphanin, Opioid Related Nociceptin Receptor 1 (ORL1), OPRL1 (gene 4987) (UniProt P41146); experiment: NVS_GPCR_hORL1: NovaScreen (NVS) G Protein-Coupled Receptor Assay for human Orphanin, Opioid Related Nociceptin Receptor 1 (ORL1) (AID 2283283)
Method in brief: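 Cell-free binding using HEK293-derived receptor protein: radioligand displacement measured by filter scintillation 1 hour after dosing. Primary testing at 25 uM in duplicate, followed by singleton concentration series up to 50 uM; DMSO served as negative control.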

[14] = target: Neuropeptide Y receptor type 2 (Homo sapiens) (UniProt P49146); experiment: NVS_GPCR_hNPY2: NovaScreen (NVS) G Protein-Coupled Receptor Assay for human Neuropeptide Receptor Y2 (NPY2) (AID 2283277)
Method in brief: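 Chemicals were first tested in duplicate at 25 uM, then actives in singleton concentration series to 50 uM. Tracer binding to SK-N-MC-derived protein measured cell-free after 1 h via filter scintillation; signal loss relative to DMSO.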

[15] = system: rabbit Platelet Activating Factor Receptor (PAF), gene 100354046; experiment: NVS_GPCR_rabPAF: NovaScreen (NVS) G Protein-Coupled Receptor Assay for rabbit Platelet Activating Factor Receptor (PAF) (AID 2283287)
Method in brief: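 Rabbit platelet membrane preparation; radioligand displacement read by filter-based scintillation counting 1 h after dosing, loss of signal versus DMSO. Primary screen in duplicate at 25 uM, actives followed up in concentration series.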

[16] = target: human Endothelin Receptor Type B (ETB), EDNRB (gene 1910) (UniProt P24530); experiment: NVS_GPCR_hETB: NovaScreen (NVS) G Protein-Coupled Receptor Assay for human Endothelin Receptor Type B (ETB) (AID 2283267)
Method in brief: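 Filter-based scintillation readout of radioligand displacement, 4 h, using membranes from human astrocytoma cells. Actives from a 25 uM duplicate screen were retested in concentration-response (top 50 uM) relative to DMSO baseline.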

[17] = target: human Thromboxane A2 Receptor (TXA2), TBXA2R (gene 6915) (UniProt P21731); experiment: NVS_GPCR_hTXA2: NovaScreen (NVS) G Protein-Coupled Receptor Assay for human Thromboxane A2 Receptor (TXA2) (AID 2283282);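 further: actives reduce bound radioligand signal relative to DMSO baseline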
Method in brief: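 Human platelet-derived receptor preparation incubated with test chemical and radiolabelled ligand for 1 hour, cell-free. Bound label was separated by filtration and counted; displacement relative to DMSO controls gave activity, screened at 25 uM, then titrated.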

Sequence of Muscarinic acetylcholine receptor M5 (Homo sapiens) (P08912 whole entry, looked up): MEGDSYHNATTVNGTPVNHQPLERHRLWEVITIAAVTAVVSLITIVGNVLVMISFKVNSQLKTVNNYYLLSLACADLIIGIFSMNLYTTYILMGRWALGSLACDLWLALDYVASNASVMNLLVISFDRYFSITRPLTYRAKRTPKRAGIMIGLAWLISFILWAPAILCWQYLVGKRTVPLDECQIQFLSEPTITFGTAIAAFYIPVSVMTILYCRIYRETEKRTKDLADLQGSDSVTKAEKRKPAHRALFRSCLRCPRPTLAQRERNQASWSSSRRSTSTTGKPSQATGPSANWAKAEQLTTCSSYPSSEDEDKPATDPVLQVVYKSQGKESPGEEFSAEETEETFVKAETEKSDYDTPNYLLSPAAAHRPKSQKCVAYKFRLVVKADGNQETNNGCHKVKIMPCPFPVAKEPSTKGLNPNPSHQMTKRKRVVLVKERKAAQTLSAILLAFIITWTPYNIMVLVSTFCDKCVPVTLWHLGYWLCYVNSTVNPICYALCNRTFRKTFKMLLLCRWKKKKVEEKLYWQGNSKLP
Sequence of human Histamine 1 Receptor (H1), HRH1 (gene 3269) (P35367 whole entry, looked up): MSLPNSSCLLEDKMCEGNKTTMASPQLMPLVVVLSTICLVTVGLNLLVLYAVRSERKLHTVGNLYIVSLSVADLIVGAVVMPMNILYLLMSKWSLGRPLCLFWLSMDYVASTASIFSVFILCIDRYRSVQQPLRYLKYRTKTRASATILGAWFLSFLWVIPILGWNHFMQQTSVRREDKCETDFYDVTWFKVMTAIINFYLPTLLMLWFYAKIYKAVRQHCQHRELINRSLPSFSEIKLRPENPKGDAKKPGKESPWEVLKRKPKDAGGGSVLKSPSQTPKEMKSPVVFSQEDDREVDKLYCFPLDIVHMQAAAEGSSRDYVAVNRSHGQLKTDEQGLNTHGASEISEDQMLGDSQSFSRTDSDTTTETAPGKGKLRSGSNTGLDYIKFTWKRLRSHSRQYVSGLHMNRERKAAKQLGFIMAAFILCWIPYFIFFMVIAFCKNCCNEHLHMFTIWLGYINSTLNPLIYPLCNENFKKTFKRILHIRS
Sequence of Muscarinic acetylcholine receptor M2 (Homo sapiens) (P08172 whole entry, looked up): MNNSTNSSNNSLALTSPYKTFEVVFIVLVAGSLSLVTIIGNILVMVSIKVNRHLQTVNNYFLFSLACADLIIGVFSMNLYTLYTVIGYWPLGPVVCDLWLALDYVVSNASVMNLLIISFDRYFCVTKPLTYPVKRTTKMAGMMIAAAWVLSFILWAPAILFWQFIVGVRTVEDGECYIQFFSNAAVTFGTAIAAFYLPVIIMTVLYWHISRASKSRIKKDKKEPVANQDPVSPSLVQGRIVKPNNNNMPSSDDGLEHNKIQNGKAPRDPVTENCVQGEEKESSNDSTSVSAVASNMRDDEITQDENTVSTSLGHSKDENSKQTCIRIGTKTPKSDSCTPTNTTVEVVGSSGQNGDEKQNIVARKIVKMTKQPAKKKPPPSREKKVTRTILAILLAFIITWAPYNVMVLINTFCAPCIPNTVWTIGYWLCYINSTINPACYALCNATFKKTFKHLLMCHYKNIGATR
Sequence of D(1A) dopamine receptor (Homo sapiens) (P21728 whole entry, looked up): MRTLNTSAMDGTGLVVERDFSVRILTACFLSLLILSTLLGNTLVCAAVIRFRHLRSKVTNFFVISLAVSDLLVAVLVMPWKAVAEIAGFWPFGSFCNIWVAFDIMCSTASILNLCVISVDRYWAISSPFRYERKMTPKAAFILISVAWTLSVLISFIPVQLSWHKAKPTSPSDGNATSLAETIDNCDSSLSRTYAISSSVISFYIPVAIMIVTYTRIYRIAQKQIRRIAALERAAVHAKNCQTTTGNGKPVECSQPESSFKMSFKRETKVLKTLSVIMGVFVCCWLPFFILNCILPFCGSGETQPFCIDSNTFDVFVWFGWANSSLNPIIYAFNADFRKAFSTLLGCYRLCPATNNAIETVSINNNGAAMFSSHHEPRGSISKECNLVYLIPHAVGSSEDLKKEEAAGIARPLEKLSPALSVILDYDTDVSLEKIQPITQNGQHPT
Sequence of human Neurokinin, NK2 Receptor, TACR2 (gene 6865) (P21452 whole entry, looked up): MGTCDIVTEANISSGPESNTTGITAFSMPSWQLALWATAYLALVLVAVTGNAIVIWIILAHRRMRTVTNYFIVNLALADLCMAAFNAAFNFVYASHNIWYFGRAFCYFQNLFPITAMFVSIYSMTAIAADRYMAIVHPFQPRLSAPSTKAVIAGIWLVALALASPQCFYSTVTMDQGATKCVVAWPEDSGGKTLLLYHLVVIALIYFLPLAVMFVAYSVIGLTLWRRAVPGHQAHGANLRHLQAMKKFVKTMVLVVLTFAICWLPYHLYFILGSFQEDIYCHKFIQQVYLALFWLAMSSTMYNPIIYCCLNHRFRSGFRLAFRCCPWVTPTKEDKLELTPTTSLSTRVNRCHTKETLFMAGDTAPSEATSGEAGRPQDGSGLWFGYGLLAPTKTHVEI
Sequence of Muscarinic acetylcholine receptor M1 (Homo sapiens) (P11229 whole entry, looked up): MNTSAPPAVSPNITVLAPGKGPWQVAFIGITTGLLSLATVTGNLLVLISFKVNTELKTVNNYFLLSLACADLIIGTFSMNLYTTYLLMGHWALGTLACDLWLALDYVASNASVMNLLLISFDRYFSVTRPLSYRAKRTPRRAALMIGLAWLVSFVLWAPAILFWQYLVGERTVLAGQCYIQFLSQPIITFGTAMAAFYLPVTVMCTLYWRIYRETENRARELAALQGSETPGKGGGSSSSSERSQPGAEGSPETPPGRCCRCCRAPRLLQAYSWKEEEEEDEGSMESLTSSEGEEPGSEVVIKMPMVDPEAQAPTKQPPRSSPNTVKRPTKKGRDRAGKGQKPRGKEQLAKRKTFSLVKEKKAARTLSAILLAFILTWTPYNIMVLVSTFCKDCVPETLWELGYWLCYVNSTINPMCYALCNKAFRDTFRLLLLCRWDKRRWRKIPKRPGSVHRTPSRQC
Sequence of human Thromboxane A2 Receptor (TXA2), TBXA2R (gene 6915) (P21731 whole entry, looked up): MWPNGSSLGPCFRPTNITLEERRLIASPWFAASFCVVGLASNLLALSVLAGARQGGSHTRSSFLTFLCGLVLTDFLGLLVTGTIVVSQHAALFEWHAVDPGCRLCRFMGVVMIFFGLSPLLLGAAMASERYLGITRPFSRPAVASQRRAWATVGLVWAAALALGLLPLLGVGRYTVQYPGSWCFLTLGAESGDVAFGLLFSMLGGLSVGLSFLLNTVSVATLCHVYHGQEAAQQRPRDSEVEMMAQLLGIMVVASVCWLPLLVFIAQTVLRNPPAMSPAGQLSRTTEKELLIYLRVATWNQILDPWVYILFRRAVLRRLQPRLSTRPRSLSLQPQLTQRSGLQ
Sequence of rat Serotonin, 5-Hydroxytryptamine Receptor 1 (5HT1), Non-Selective Binding, Htr1a (gene 24473) (P19327 whole entry, looked up): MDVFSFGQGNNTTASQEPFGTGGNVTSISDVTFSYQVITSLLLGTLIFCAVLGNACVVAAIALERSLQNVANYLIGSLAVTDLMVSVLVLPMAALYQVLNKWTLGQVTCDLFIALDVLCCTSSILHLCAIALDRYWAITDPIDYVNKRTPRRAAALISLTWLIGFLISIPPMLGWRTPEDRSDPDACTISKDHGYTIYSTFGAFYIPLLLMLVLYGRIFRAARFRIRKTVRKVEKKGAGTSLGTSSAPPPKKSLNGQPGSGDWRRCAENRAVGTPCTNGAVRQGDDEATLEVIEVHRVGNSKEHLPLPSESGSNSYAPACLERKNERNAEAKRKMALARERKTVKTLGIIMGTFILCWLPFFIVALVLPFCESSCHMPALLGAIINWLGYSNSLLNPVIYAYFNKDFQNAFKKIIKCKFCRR
Sequence of human Opioid Receptor Delta 1 (Opiate D1), OPRD1 (gene 4985) (P41143 whole entry, looked up): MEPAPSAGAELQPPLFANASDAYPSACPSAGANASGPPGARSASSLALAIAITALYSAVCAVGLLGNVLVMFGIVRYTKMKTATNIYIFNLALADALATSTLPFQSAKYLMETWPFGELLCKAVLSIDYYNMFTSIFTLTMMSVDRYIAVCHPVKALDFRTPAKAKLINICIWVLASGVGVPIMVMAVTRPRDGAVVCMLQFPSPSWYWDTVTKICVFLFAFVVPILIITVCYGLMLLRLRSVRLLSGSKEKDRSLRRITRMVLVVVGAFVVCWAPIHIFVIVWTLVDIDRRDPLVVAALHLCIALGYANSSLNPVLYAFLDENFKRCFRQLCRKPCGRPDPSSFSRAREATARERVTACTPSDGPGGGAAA
Sequence of Muscarinic acetylcholine receptor M3 (Homo sapiens) (P20309 whole entry, looked up): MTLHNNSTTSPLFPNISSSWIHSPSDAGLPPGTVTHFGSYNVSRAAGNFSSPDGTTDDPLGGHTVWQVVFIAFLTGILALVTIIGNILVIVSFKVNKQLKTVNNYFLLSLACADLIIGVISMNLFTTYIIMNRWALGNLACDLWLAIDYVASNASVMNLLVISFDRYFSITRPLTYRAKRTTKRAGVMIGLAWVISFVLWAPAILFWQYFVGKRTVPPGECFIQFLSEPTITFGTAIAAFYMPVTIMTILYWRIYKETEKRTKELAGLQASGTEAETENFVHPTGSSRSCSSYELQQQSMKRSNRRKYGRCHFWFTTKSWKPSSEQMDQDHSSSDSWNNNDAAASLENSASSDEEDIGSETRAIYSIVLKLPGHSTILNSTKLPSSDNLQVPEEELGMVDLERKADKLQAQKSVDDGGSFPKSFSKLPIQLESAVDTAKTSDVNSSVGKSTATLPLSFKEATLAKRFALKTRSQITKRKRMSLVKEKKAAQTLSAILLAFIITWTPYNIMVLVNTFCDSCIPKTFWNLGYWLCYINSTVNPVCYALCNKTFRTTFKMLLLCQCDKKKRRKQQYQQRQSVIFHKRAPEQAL
Sequence of human Leukotriene B4 Receptor 1 (LTB4-BLT1), LTB4R (gene 1241) (Q15722 whole entry, looked up): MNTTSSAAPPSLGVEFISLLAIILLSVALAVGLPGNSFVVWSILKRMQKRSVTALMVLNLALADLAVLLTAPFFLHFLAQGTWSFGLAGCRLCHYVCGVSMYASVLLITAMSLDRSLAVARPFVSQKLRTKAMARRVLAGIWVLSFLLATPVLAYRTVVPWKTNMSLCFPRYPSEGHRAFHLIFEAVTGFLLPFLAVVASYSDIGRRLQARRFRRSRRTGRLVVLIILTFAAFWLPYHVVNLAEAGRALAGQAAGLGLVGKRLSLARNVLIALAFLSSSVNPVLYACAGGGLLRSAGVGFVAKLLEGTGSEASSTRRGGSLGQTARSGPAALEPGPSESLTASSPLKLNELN

CCCCCCCC1CCC(=O)O1 (centres undefined)
outcome [1]: inactive | outcome [2]: inactive

c1ccc(C(O[C@@H]2CCCN(CCc3ccc4c(c3)OCO4)C2)c2ccccc2)cc1
AC50 [3]: 5.62 µM (active) | AC50 [4]: 4.11 µM (active) | AC50 [5]: 0.031 µM (active) | AC50 [6]: 0.0184 µM (active) | AC50 [7]: 0.0461 µM (active) | AC50 [8]: 0.0501 µM (active) | AC50 [9]: 0.00937 µM (active) | outcome [10]: inactive | AC50 [11]: 5.79 µM (active) | AC50 [12]: 19.4 µM (active) | AC50 [2]: 9.62 µM (active)

OCCOCCOCCO
outcome [13]: inactive

Cc1ncc([C@@H](CCCCCCc2ccc3c(n2)NCCC3)CC(=O)O)cn1
AC50 [7]: 19.2 µM (active) | outcome [12]: inactive

O=S(=O)(O)c1ccc(N=Nc2c(O)ccc3cc(S(=O)(=O)O)ccc23)cc1
AC50 [4]: 38.4 µM (active) | outcome [6]: inactive | outcome [8]: inactive | AC50 [2]: 12.4 µM (active)

COc1cc(C(C)C)c2c(c1)S(=O)(=O)N(COc1cc(=O)n3cccc(OCCN4CCCCC4)c3n1)C2=O
AC50 [4]: 6.25 µM (active) | AC50 [5]: 2 µM (active) | AC50 [6]: 8.91 µM (active) | AC50 [7]: 0.681 µM (active) | AC50 [8]: 3.98 µM (active) | AC50 [9]: 3.71 µM (active) | AC50 [14]: 0.84 µM (active)

NC(N)=O
outcome [1]: inactive

COc1cc2c(c(OC)c1OC)-c1ccc(OC)c(=O)cc1[C@@H](NC(C)=O)CC2
AC50 [15]: 17.1 µM (active)

O=c1[nH]cnc2c1ncn2[C@H]1CC[C@@H](CO)O1
outcome [4]: inactive

c1ccc2cc3ccccc3cc2c1
outcome [3]: inactive

OCC(CO)(CO)CO
outcome [16]: inactive | outcome [1]: inactive

OCc1c[nH]c2ccccc12
AC50 [11]: 19.7 µM (active) | outcome [17]: inactive

CCn1nc(C)c2c1C(=O)NCC(c1ccc(O)cc1)=N2
outcome [3]: inactive | outcome [4]: inactive | outcome [5]: inactive | outcome [7]: inactive | outcome [8]: inactive | outcome [9]: inactive | outcome [10]: inactive | outcome [11]: inactive | AC50 [17]: 14.4 µM (active) | outcome [2]: inactive

Cc1cccc(O)c1C
outcome [17]: inactive

O=C(O)c1ccc2c(c1)nc(C(=O)NC1CCN(C3CC3)CC1)n2Cc1cc(-c2ccc(Cl)s2)on1
outcome [12]: inactive | outcome [2]: inactive

CCCOc1ccc(S(=O)(=O)N2CCN(CC)CC2)cc1-c1nc2c(CC)n(Cc3ccccn3)nc2c(=O)[nH]1
AC50 [15]: 6.42 µM (active)

Reference: PubChem BioAssay (EPA / NIEHS)
